Calls of active or inactive are those of the source.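 How the source made its calls, unless noted: active means fluorescence slope after compound addition differing from the mean of all screened samples at 99.7% confidence, in either direction; inactive means the rest.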
Tests used:
[1] = inhibitors of TNFa-induced NFkB p65 translocation, primary screen, imaging, HUVEC, MLSMR starter and 10KST1 sets (AID 438;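 active means inhibition above 20% together with a positive visual image hit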;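 further: compound added about 3h40 before a 20 min TNFalpha stimulation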;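 on inhibition: signal is the nuclear over cytoplasmic p65 intensity ratio per well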); conditions: HUVEC TNFa-induced p65 nuclear translocation; cell count: measured here: nuclei count (cytotoxicity indicator), at 2.08 µM; inhibition: at 2 µM, stronger effect = higher value, 0% TNFa-plus-vehicle, 100% no-TNFa wells
[2] = reduction of polyQ htt aggregates in cells – imaging, exon1htt(103Q)mCFP cells, high-content imaging, primary screen (AID 483;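 active means visual image review flags a hit and inhibition of aggregation exceeds 20%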;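 further: compound exposure lasted 3 days before fixation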;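 on nuclei count: percent of the per-plate median nuclei count of sample wells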); conditions: exon1htt(103Q)mCFP cell line, aggregate imaging, at 2 µM; inhibition of aggregation: stronger effect = higher value; nuclei count: measured here: cell count, toxicity
[3] = endothelial E-selectin expression blockers – imaging, HUVEC, immunofluorescence, MLSMR starter and 10KST1 sets, primary screen (AID 487;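 active means visually confirmed hit in the image check and inhibition above 20%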;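 on inhibition: signal is fraction of cell area covered by stained E-selectin grains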;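 on nuclei count: 100% = median nuclei count of all wells on the same plate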); conditions: HUVEC TNFalpha-induced E-selectin immunofluorescence imaging, at 2 µM; inhibition: stronger effect = higher value; nuclei count: measured here: cell number, toxicity
[4] = target: Voltage-gated potassium channel subunit beta-2 (Rattus norvegicus) (UniProt P62483); test: inhibitors of rat Kvbeta2 reductase activity – biochemical, NADPH fluorescence, primary screen (AID 622;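 active means fluorescence slope higher than the sample average by over 3 SD, cut at about -0.22 in these data, passing the limit was not always enough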;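 further: slope of raw intensity against log time taken from 70 to 1610 s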); conditions: recombinant KvBeta, 4-cyanobenzaldehyde reduction, at 10 µM, stronger effect = higher value
[5] = target: Voltage-gated potassium channel subunit beta-2 (Rattus norvegicus) (UniProt P62483); test: enhancers of rat Kvbeta2 NADPH turnover – biochemical, NADPH fluorescence, primary screen (AID 623;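 active means NADPH fluorescence slope more negative than the mean of all samples by about 3 SD, 99.7% confidence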;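 further: fluorescence intensity change per second fitted from 20 to 320 s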); conditions: Recombinant KvBeta, NADPH fluorescence decrease slope, 10 min; at 10 µM; stronger effect = lower value
[6] = target: Alpha-2C adrenergic receptor (Homo sapiens) (UniProt P18825); test: compounds altering alpha2C-coupled GIRK flux – cell-based, HEK293 alpha2C/GIRK1/2, thallium flux, primary screen (AID 624); conditions: thallium flux BTC fluorescence, at 10 µM, actives lie on both sides;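 further: slope of fluorescence ratio to pre-addition baseline per second over 15 to 24 s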
[7] = blockers of RIG-like receptor reporter activation – cell-based, Sendai virus stimulus, luciferase, 10K MLSCN set, TLR/RLR signaling modifier project, primary screen (AID 602276;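 active means inhibition at or above 50% at 10 µM; inactive means inhibition below 50%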;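 further: firefly luciferase from ISG56 promoter only with Renilla not read in this screen; 0% = Sendai virus plus DMSO and 100% = medium plus DMSO without virus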); conditions: HEK293 RL24 IRF3 luciferase reporter, at 10 µM, stronger effect = higher value
[8] = TLR3 IRF3 reporter activation blockers – cell-based, poly I:C stimulus, luciferase, 10K MLSCN set, primary screen (AID 602277;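 active means inhibition of the reporter signal at or above 50%; inactive means inhibition below 50%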); conditions: HEK293-TLR3 RL24 IRF3 luciferase reporter, at 10 µM, stronger effect = higher value

Sequence of Voltage-gated potassium channel subunit beta-2 (Rattus norvegicus) (P62483 whole entry, looked up): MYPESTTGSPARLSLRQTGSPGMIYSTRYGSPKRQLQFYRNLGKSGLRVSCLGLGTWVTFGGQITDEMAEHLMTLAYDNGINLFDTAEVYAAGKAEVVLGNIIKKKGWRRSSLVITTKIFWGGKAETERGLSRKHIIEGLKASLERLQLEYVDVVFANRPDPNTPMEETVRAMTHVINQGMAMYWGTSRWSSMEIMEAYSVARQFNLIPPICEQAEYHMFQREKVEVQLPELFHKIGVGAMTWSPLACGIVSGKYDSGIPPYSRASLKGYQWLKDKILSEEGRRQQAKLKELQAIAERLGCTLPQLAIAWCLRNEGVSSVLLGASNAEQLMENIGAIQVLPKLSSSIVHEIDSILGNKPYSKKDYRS
Sequence of Alpha-2C adrenergic receptor (Homo sapiens) (P18825 whole entry, looked up): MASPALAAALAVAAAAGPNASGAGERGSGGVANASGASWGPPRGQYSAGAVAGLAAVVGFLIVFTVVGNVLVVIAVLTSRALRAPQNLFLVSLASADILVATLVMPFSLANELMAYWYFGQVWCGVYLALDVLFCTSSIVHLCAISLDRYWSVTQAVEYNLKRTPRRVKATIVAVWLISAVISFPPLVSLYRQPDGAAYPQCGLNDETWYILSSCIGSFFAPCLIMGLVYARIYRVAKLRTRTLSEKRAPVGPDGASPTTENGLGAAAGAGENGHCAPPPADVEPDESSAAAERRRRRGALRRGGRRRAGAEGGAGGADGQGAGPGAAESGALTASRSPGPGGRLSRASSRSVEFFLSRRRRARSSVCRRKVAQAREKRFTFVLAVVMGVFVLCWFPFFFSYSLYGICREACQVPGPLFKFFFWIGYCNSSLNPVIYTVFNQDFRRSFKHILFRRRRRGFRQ

| SMILES | cell count [1] | inhibition [1] | inhibition of aggregation [2] | nuclei count [2] [%] | inhibition [3] | nuclei count [3] [%] | fluorescence slope [4] | NADPH fluorescence slope [5] | slope [6] | inhibition [7] | inhibition [8] |
| --- | --- | --- | --- | --- | --- | --- | --- | --- | --- | --- | --- |
| Cc1ccc(N2CCN(CCc3nc4cc(NS(C)(=O)=O)ccc4n3C)CC2)cc1 | 322 | 7% (inactive) | 2% (inactive) | 90.6 | 21.6% (inactive) | 122 | -0.531 (inactive) | -3.7e-05 (inactive) | 0.00789 (inactive) | -11.6% (inactive) | -19.7% (inactive) |
| O=C(NCc1cccs1)c1cc2c(s1)CCCC2 | 377 | -16.3% (inactive) | 5.1% (inactive) | 89.1 | -21.4% (inactive) | 126 | -0.479 (inactive) | 6e-05 (inactive) | 0.0052 (inactive) | -44.6% (inactive) | -105% (inactive) |
| O=C(O)c1cccn2c(=O)c3ccccc3nc12 | 799 | -2.3% (inactive) | -14.1% (inactive) | 84.3 | -19.6% (inactive) | 126 | -0.313 (inactive) | -2.6e-05 (inactive) | 0.0061 (inactive) | 8.6% (inactive) | 6.83% (inactive) |
| CC(=O)NC(CCS(C)(=O)=O)C(=O)Nc1cccc2ccccc12 (stereo unspecified) | 667 | 3.9% (inactive) | 18.3% (inactive) | 100 | -7.5% (inactive) | 108 | -0.564 (inactive) | -3.4e-05 (inactive) | 0.006 (inactive) | 1.24% (inactive) | 31.9% (inactive) |
| COc1ccc(C(=O)Nc2cccc(-c3nc4ncccc4o3)c2C)cc1OC | 729 | -44.9% (inactive) | -4.4% (inactive) | 96.1 | -22.4% (inactive) | 109 | -0.562 (inactive) | 1.4e-05 (inactive) | 0.00564 (inactive) | -16.3% (inactive) | -34.5% (inactive) |
| C=CCn1c(SCC(=O)Nc2cccc(OC)c2)nnc1-c1cccnc1 | 619 | -4.8% (inactive) | 0.3% (inactive) | 118 | -52.7% (inactive) | 104 | -0.527 (inactive) | -9.5e-06 (inactive) | 0.00671 (inactive) | 10.5% (inactive) | 16.9% (inactive) |
| CC(CN1CCCCC1)OC(=O)c1ccc(Cl)cc1Cl (stereo unspecified) | 585 | 10.3% (inactive) | -8.8% (inactive) | 87.8 | 9.3% (inactive) | 105 | -0.438 (inactive) | 1.5e-06 (inactive) | 0.00424 (inactive) | -18.5% (inactive) | -15.9% (inactive) |
| O=C(Cn1nnc(-c2cc(Cl)ccc2-n2cnnn2)n1)N1CCCc2ccccc21 | 574 | -2.1% (inactive) | -3.1% (inactive) | 97.2 | -13.8% (inactive) | 105 | -0.425 (inactive) | -0.000127 (inactive) | 0.00585 (inactive) | 17.3% (inactive) | 23.2% (inactive) |
| CCOC(=O)CCCOC(=O)c1ccc(S(=O)(=O)N(C)C)cc1 | 374 | -12.5% (inactive) | 2.8% (inactive) | 67.5 | -8.8% (inactive) | 106 | -0.454 (inactive) | -4.3e-05 (inactive) | 0.00644 (inactive) | 0.818% (inactive) | 10.6% (inactive) |
| CCCCN(CC)CCNC(=O)c1cc2c(C)nc3ccccc3c2o1 | 656 | 0.3% (inactive) | -11.7% (inactive) | 103 | -28.4% (inactive) | 110 | -0.544 (inactive) | -3.2e-05 (inactive) | 0.00664 (inactive) | 5.91% (inactive) | 47% (inactive) |
| Cc1cnn(Cc2ccccc2)c1N | 638 | 2.3% (inactive) | -4.6% (inactive) | 105 | 25.6% (inactive) | 100 | -0.6 (inactive) | -3.5e-05 (inactive) | 0.00669 (inactive) | 14.7% (inactive) | 21.3% (inactive) |
| N#Cc1ccc(CSc2nnc(-c3cccs3)n2-c2ccccc2)cc1 | 369 | -6% (inactive) | -12.4% (inactive) | 99.1 | -50% (inactive) | 120 | -0.5 (inactive) | 9.2e-06 (inactive) | 0.00461 (inactive) | -0.725% (inactive) | 2.95% (inactive) |
| COc1ccc(OC)c(NC(=O)CCN2CCC(C)CC2)c1 | 446 | -6.2% (inactive) | 15.7% (inactive) | 101 | -120% (inactive) | 220 | -0.59 (inactive) | -3.6e-05 (inactive) | 0.00565 (inactive) | -15.8% (inactive) | -0.553% (inactive) |
| Cc1cc(C(=O)NCc2cccnc2)no1 | 337 | 4.2% (inactive) | 6.9% (inactive) | 105 | 7.8% (inactive) | 102 | -0.5 (inactive) | -8.2e-06 (inactive) | 0.00709 (inactive) | 11.1% (inactive) | 14.3% (inactive) |
| Cn1c(=O)cc(OCC(=O)NCCCN2CCN(c3cccc(Cl)c3)CC2)c2ccccc21 | 583 | 8% (inactive) | -42.4% (inactive) | 98.2 | -83.7% (inactive) | 128 | -0.514 (inactive) | -1.4e-05 (inactive) | 0.00636 (inactive) | 25% (inactive) | 31.3% (inactive) |
| CCSc1nnc(NC(=O)CCNS(=O)(=O)c2cc(Br)cnc2N)s1 | 243 | -1.3% (inactive) | 3.8% (inactive) | 93.5 | 32.4% (inactive) | 80.5 | -0.444 (inactive) | 1.8e-05 (inactive) | 0.0065 (inactive) | 2.91% (inactive) | 8.81% (inactive) |
| COC(=O)c1cccc(NC(=O)CSc2nnc(COc3ccc(C#N)cc3)n2-c2ccccc2)c1 | 599 | 3.7% (inactive) | -5.1% (inactive) | 91.2 | -64.7% (inactive) | 120 | -0.586 (inactive) | 4.9e-05 (inactive) | 0.00802 (inactive) | -22% (inactive) | -18.5% (inactive) |
| COc1cccc(-c2nc(CS(=O)(=O)CC(=O)Nc3cc(C)ccc3C)c(C)o2)c1 | 718 | -4.6% (inactive) | -2.5% (inactive) | 59.5 | -21.2% (inactive) | 104 | -0.517 (inactive) | -4.8e-05 (inactive) | 0.00688 (inactive) | 5.73% (inactive) | 27.7% (inactive) |
| CCCCc1noc2c1/C(=N\O)CC(c1ccccc1)C2 (stereo unspecified) | 365 | 2% (inactive) | 11.5% (inactive) | 106 | -65.5% (inactive) | 94.1 | -0.446 (inactive) | -5.9e-05 (inactive) | 0.0073 (inactive) | -46.5% (inactive) | -152% (inactive) |
| CC1=C(C(=O)N2CCCCC2)C2(CCC(C)CC2)OC1=O (stereo unspecified) | 759 | -1.1% (inactive) | -11.5% (inactive) | 118 | -27.8% (inactive) | 120 | -0.524 (inactive) | -1.1e-05 (inactive) | 0.00741 (inactive) | 15.2% (inactive) | 20.4% (inactive) |
| Oc1ccc2ccccc2c1CN1CCN(c2ccccc2F)CC1 | 564 | 2.2% (inactive) | 7.8% (inactive) | 107 | 9.5% (inactive) | 111 | -0.574 (inactive) | -3.4e-05 (inactive) | 0.00592 (inactive) | 9.17% (inactive) | 26.6% (inactive) |
| Clc1ccc(OCc2nc(-c3ccccn3)no2)c(Br)c1 | 814 | 1.8% (inactive) | 4.2% (inactive) | 95 | -1.9% (inactive) | 121 | -0.595 (inactive) | -8.6e-06 (inactive) | 0.00567 (inactive) | -31.1% (inactive) | -134% (inactive) |
| S=C(c1ccc(-c2cc(Cl)ccc2Cl)o1)N1CCOCC1 | 365 | -10.4% (inactive) | -14% (inactive) | 111 | -53.8% (inactive) | 113 | -0.523 (inactive) | -6e-06 (inactive) | 0.00341 (inactive) | 21.6% (inactive) | 8.92% (inactive) |
| C=CCn1c(SCC(=O)C(C)(C)C)nnc1-c1ccccn1 | 583 | -3.4% (inactive) | 16.4% (inactive) | 83.3 | 9.2% (inactive) | 90.9 | -0.291 (inactive) | -5.6e-05 (inactive) | 0.00526 (inactive) | 12.5% (inactive) | 18.5% (inactive) |
| O=C(O)C1CCCN1C(=O)c1cccs1 (stereo unspecified) | 367 | -18.4% (inactive) | -4.2% (inactive) | 105 | -53% (inactive) | 117 | -0.487 (inactive) | -7.9e-05 (inactive) | 0.00489 (inactive) | 5.87% (inactive) | 10.7% (inactive) |
| Cc1cnc(C(=O)OCC(=O)Nc2ccc(Oc3ccccc3)cc2)cn1 | 566 | -16.3% (inactive) | -29.2% (inactive) | 107 | -1.5% (inactive) | 122 | -0.367 (inactive) | -8.3e-06 (inactive) | 0.00457 (inactive) | -29.5% (inactive) | -39.7% (inactive) |
